Data on 60 compounds can be found in ChEMBL document CHEMBL3988442, “University of Dundee, Small-Polar-MMV Screening Library” (2021).

The structures appear in SMILES notation.

The assay concerns the target AMP-activated protein kinase, AMPK (Homo sapiens) (UniProt P54646+O43741+P54619+Q9UGJ0+Q9Y478+Q13131+Q9UGI9). As to the kind of experiment: AMP-dependent Kinase enzyme assay. An in vitro enzyme assay that detects ADP turnover that is directly proportional to AMPK activity. This uses naive AMPK that is activated during the assay with MK-8722. In kind it is functional. On the set-up: scale not given: direction of the effect not stated beside the values. The settings on record: 30 µM.

`O=C(O)[C@@H]1CN(CCOCCO)C[C@H]1c1ccccc1`: the Percent Effect was 1.29%.

Consider `COc1nc2c(cc1C(=O)NC(C)Cc1cnccn1)CCC2` (stereo not given), for which the Percent Effect is -1.98%.

`CCc1ccc2nc(-c3cnn(C)c3)cc(C(=O)N3CCCC3)c2c1`: the Percent Effect is 7.23%.

Consider `Cc1nn(C)cc1NC(=O)CN1CCN(C2CCCC2)C(=O)C1`, for which the Percent Effect is 16.5%.

On to `Cc1ccc(-c2ccccc2CC2CNCCNC2=O)c(C)c1` (stereo not given), for which the Percent Effect turned out to be 2.34%.

Take `O=C(CCOc1ccccc1F)N1CCC(O)CC1`: the Percent Effect came out at 3.95%.

As for `CCNC(=O)c1ccc(NC(=O)N(C)Cc2cc(C)on2)c(C)c1`, the Percent Effect amounted to 10.2%.

For the compound `CC(NC(=O)N1CCCN(C)CC1)c1ccc2c(c1)OCCO2` (stereo not given), the Percent Effect is 3.15%.

Turning to `O=c1[nH]c2ccc(S(=O)(=O)N(CCO)Cc3ccncc3)cc2[nH]1`, the Percent Effect was found to be 15.8%.

As for `CCc1ccc(CN2CCOC(Cc3cccc(F)c3)C2)nc1` (stereo not given), the Percent Effect was determined as 5.27%.

As for `Cc1cc(C(=O)N2CCC(CCC(=O)NCCN(C)C)CC2)ccc1O`, the Percent Effect was determined as 21.5%.

Take `CC(CNC(=O)c1c[nH]nn1)Oc1ccc(Cl)cc1` (stereo not given): the Percent Effect came to 3.24%.

With `CC(C)c1noc(C(C)N2CCC(c3nc4ccccc4o3)CC2)n1` (stereo not given), the Percent Effect was 0.506%.

Regarding `CC(C)n1ccnc1CNC(=O)c1cccc(CCC(C)(C)O)c1`, the Percent Effect was found to be 6.45%.

Turning to `COc1ccccc1N1CCN(C(=O)CCc2nncn2C)C(C)C1` (stereo not given), the Percent Effect amounted to 24.5%.

Take `Cc1ccc(N2CCC(c3cc(Cc4ccccc4)n[nH]3)CC2)nn1`: the Percent Effect was determined as 10.9%.

`CCCC(=O)NC1CCCN(c2cncc(Br)c2)C1` (stereo not given): the Percent Effect was determined as 22.4%.

With `COc1ccc2c(c1)OCC(C(=O)NCc1nc3c(s1)CCCC3)C2` (stereo not given), the Percent Effect came to 8.94%.

Consider `O=c1[nH]nc(CNCc2ccc(OC34CCCN(CC3)C4)cc2)[nH]1` (stereo not given), for which the Percent Effect is -7.25%.

As for `Cc1cc(NCCNc2cccnc2)nc(-c2ccccc2O)n1`, the Percent Effect was 19.9%.

For `CCN(CC)CCN(CC(C)C)c1cc(C(F)(F)F)nc2ncnn12`, the Percent Effect was found to be 0.943%.

Consider `Cc1ccccc1S(=O)(=O)N(C)[C@@H]1CC[C@@H](n2ccnc2C)[C@@H]1O`, for which the Percent Effect was -13.8%.

Regarding `O=C(NCC(O)c1ccc(F)cc1)C1CCN(C2CCCCC2)CC1` (stereo not given), the Percent Effect was -8.77%.

For `CN1CC(C(=O)NCCc2ccc(F)c(Br)c2)CC1=O` (stereo not given), the Percent Effect came out at 5.17%.

Turning to `CCNc1ncc(C(=O)NCCc2csc(-c3ncccn3)n2)cn1`, the Percent Effect is -8.34%.

As for `CN(CCc1ccncc1)c1cnn(C)c(=O)c1Br`, the Percent Effect is -1.01%.

Turning to `COC(=O)[C@@H]1C[C@@H](O)CN1Cc1ccn(-c2ccc(F)cc2)n1`, the Percent Effect was -3.45%.

As to `CCS(=O)(=O)N1CCN(C(C)c2ncc(-c3ccccc3)o2)CC1` (stereo not given), the Percent Effect is -3.96%.

As to `Cc1cccc(C)c1Oc1ncccc1CNC(=O)C1COC(=O)N1` (stereo not given), the Percent Effect is -10.7%.

Take `COc1ncnc(N)c1CNCCc1ccc(-n2cccn2)cc1`: the Percent Effect is 6.72%.

Turning to `COc1ccnc(CNc2nc(C)nc3ccsc23)c1`, the Percent Effect is -0.808%.

With `CNC(=O)c1cccnc1NCc1ccc(Cn2cccn2)cc1`, the Percent Effect was -3.46%.

Regarding `NC(=O)NC1CCN(Cc2ccccc2OCC(F)(F)F)CC1`, the Percent Effect is -5.97%.

For the compound `O=C(C1CC(c2ccccc2)=NO1)N1CCc2ccccc21` (stereo not given), the Percent Effect amounted to 13.9%.

In the case of `COCc1nn(Cc2ccc(Cl)s2)c(=O)o1`, the Percent Effect worked out at 6.29%.

As for `CCOCCC(=O)Nc1cccc(Cl)c1COC`, the Percent Effect is -0.185%.

For `O=C(CCC1CCCN(C(=O)CCc2ccc(F)c(F)c2)C1)NC1CC1` (stereo not given), the Percent Effect turned out to be 5.21%.

Turning to `COC(=O)Cn1c(C)cc(=O)c2cc(F)ccc21`, the Percent Effect stood at 1.38%.

As to `CN(Cc1cccc(OC(F)(F)F)c1)Cc1cnn(C)c1`, the Percent Effect is -4.15%.

Take `Cc1cc(C)c(C#N)c(NCCn2cnnc2C(C)C)n1`: the Percent Effect was 2.2%.

On to `N#Cc1c(N)nc2c(c1C1CCOC1)CCc1cc(O)ccc1-2` (stereo not given), for which the Percent Effect is 32%.

Regarding `CC(C)(C)C(=O)N1CCCC1c1cc(CO)[nH]n1` (stereo not given), the Percent Effect came to 14.4%.

Consider `Fc1ccc(C2CCCCN2Cc2cc(-c3ccccn3)no2)cc1` (stereo not given), for which the Percent Effect turned out to be 7.03%.

Consider `CC(C)C(=O)NCCc1nc(-c2ccncc2)n[nH]1`, for which the Percent Effect was 10.7%.

Turning to `CC(C)n1cnnc1CN(C)C(=O)c1cc(COc2ccccc2)[nH]n1`, the Percent Effect turned out to be 0%.

For `COc1ccc(N2CCC(NS(=O)(=O)N(C)C(C)C)CC2)cc1`, the Percent Effect was found to be 13.8%.

As to `COc1ccc(CN(C)C(=O)CN2CC(n3cccn3)C2)cc1F`, the Percent Effect was -4.28%.

Take `CC(=O)NC1CCCN(c2nc3ccccc3cc2CO)C1` (stereo not given): the Percent Effect is 3.71%.

With `CC(C)c1nn(C)c(N(C)C)c1CNCc1ccnc(N(C)C)c1`, the Percent Effect was -12.6%.

For `CC1(C)O[C@@](C)([C@H]2CC3(CCN(c4ncccn4)CC3)CO2)CC[C@@H]1O`, the Percent Effect is 7.88%.

With `Cc1nnc(CN(C)CC(=O)NC(C)(C)c2ccc(F)cc2)n1C`, the Percent Effect was 6.43%.

As for `Cc1sc(C(=O)NS(C)(=O)=O)cc1-c1ccc(F)cc1`, the Percent Effect was -4.08%.

As to `Cc1cc(CN(CC(N)=O)CC(C)C)on1`, the Percent Effect is -2.52%.

Consider `COc1ccc(N2CCC(NC(=O)c3sccc3C)CC2)cc1`, for which the Percent Effect is -1.46%.

Consider `CC(=O)N1CCC(c2ncc(C(=O)Nc3ccc(F)cc3)c(C)n2)CC1`, for which the Percent Effect is -4.39%.

Consider `Cc1cc(N2CCC(O)(C(=O)O)CC2)nc2ccccc12`, for which the Percent Effect turned out to be 3.47%.

Regarding `O=C1CN([C@@H]2CC[C@@H](NS(=O)(=O)c3ccc(F)cc3)[C@H]2O)CCN1`, the Percent Effect is 2.53%.

Regarding `Cc1occc1C(=O)Nc1ccc(C(=O)NC[C@H]2CCCN2)cc1`, the Percent Effect is -9.02%.

On to `Cc1nc(N(C)C)ncc1C(=O)N(Cc1ccncc1)CC1CCCO1` (stereo not given), for which the Percent Effect was -6.01%.

Regarding `Cc1ccccc1C(=O)NCC(=O)NCc1ccccn1`, the Percent Effect was determined as 17.3%.
